Laboratory results as given in PubChem BioAssay.
Active and inactive are the calls of the source.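 The calls were made as follows: active = compounds killing one labelled cell type while sparing the other, by normalised counts and ratio limits, not self-fluorescent; inactive = the rest.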

Test: differential killing of epithelial or mesenchymal cells, primary screen, imaging, PC-3E GFP, TEM4-18 mCherry, co-culture (AID 1345086);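 also: cells exposed to compound for 72 h before imaging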;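 as to red/green cell ratio (normalised): normalised mesenchymal count divided by normalised epithelial count so high means epithelial killing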
Conditions: imaging cell counts, at 1 µM; for red/green cell ratio (normalised): actives lie on both sides, counts scaled to control wells, 1 = unselective
[1] = measured here: epithelial PC-3E GFP cell survival
[2] = measured here: mesenchymal TEM4-18 mCherry cell survival

| Structure (SMILES) | red/green cell ratio (normalised) | normalised cell number [1] | normalised cell number [2] |
| --- | --- | --- | --- |
| CO/C(C)=C1/C(=O)C(CO)OC1O (stereo not given) | 1.02 (inactive) | 0.93 | 0.95 |
| COC(=O)C[C@@H]1C2(C)C(=O)[C@@H](CC3=C4C=C(OC)O[C@@H](c5ccoc5)[C@]4(C)CCC32)[C@H](O)C1(C)C (stereo not given in full) | 1.13 (inactive) | 0.99 | 1.12 |
| Cc1cn(CC(=O)O)c(=O)[nH]c1=O | 0.86 (inactive) | 1.15 | 0.99 |
| COC1=CC(=O)C(C)=C(C[C@@H](C)O)C1=O | 1.12 (inactive) | 0.99 | 1.11 |
| COc1c(N2CC[C@@H](CN)C2)c(F)cc2c(=O)c(C(=O)O)cn(Cc3ccc(-c4ccccc4)cc3)c12 | 1.14 (inactive) | 0.86 | 0.98 |
